Test results from PubChem BioAssay AID1159580 (chemical genetic matrix, 2015).
Out of some 5,500 compounds screened, about 2,000 (36%) were called active. Roughly 18% stayed inconclusive and do not appear here. Cut-off read from the data, not from the text of the source: active = normalized growth mostly below about 0.91 (no sharp cut-off); inconclusive = no clear call, values can overlap the other calls; inactive = mostly above about 0.92. The list shows a part of the results.

Assay: chemical genetic growth profiling, strain panel (AID 1159580);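 note: tested at 20 µM; growth read once vehicle control cultures reached saturation at 30 °C; 1 = growth at the plate median or of vehicle wells; lower values mean less growth of the strain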
Conditions: S. cerevisiae deletion strains, growth OD

Measured: normalized growth

COc1cc2c(cc1OC)C1C(=O)c3ccc4c(c3OC1CO2)CCC(C)(C)O4 (stereo not drawn)
inactive: locus YBR021W, strain FUR4, active compounds read low 0.985 | locus YBR229C, strain ROT2, active compounds read low 1 | locus YCL029C, strain bik1, active compounds read low 1.04 | locus YDL035C, strain GPR1, active compounds read low 1.01 | locus YDL074C, strain BRE1, active compounds read low 0.993 | locus YDL101C, strain DUN1, active compounds read low 0.997 | locus YDL185W, strain tfp1, active compounds read low 1.03 | locus YDL192W, strain arf1, active compounds read low 1.01 | locus YDR101C, strain arx1, active compounds read low 0.997 | locus YDR162C, strain NBP2, active compounds read low 1.03 | locus YDR318W, strain mcm21, active compounds read low 1.01 | locus YDR388W, active compounds read low 1 | locus YDR502C, strain sam2, active compounds read low 1.02 | locus YEL061C, strain CIN8, active compounds read low 1 | locus YER110C, active compounds read low 1.02 | locus YER155C, strain BEM2, active compounds read low 0.996 | locus YER167W, strain BCK2, active compounds read low 0.999 | locus YGL078C, strain dbp3, active compounds read low 1.03 | locus YGL086W, strain mad1, active compounds read low 1.02 | locus YGL248W, strain PDE1, active compounds read low 0.99 | locus YGR078C, strain PAC10, active compounds read low 0.996 | locus YGR135W, strain pre9, active compounds read low 1.02 | locus YGR252W, strain gcn5, active compounds read low 0.957 | locus YHR030C, strain SLT2, active compounds read low 1.01 | locus YHR079C, strain IRE1 (second series), active compounds read low 1 | locus YHR094C, strain hxt1, active compounds read low 1.02 | locus YHR129C, strain ARP1, active compounds read low 1.01 | locus YHR200W, strain rpn10, active compounds read low 1 | locus YIL066C, strain RNR3, active compounds read low 1 | locus YIL073C, strain SPO22, active compounds read low 1.02 | locus YIL125W, strain kgd1, active compounds read low 1.02 | locus YIR030C, strain dcg1, active compounds read low 1 | locus YJL095W, strain BCK1, active compounds read low 1.01 | locus YJL134W, strain LCB3, active compounds read low 0.996 | locus YJL168C, strain set2, active compounds read low 1 | locus YJL187C, strain SWE1 (second series), active compounds read low 0.999 | locus YJR043C, strain POL32, active compounds read low 1.01 | locus YKL009W, strain mrt4, active compounds read low 1.03 | locus YKL068W, active compounds read low 1 | locus YKL085W, strain MDH1 (second series), active compounds read low 1.01 | locus YKL085W, strain MDH1, active compounds read low 1.01 | locus YKR001C, strain vps1, active compounds read low 0.994 | locus YLR039C, strain RIC1, active compounds read low 1.01 | locus YLR058C, strain SHM2, active compounds read low 0.999 | locus YLR102C, strain apc9, active compounds read low 1.01 | locus YLR262C, strain YPT6, active compounds read low 1.04 | locus YLR268W, strain sec22, active compounds read low 1.02 | locus YLR330W, strain CHS5, active compounds read low 1.01 | locus YLR342W, strain FKS1 (second series), active compounds read low 1 | locus YLR371W, strain rom2, active compounds read low 1.01 | locus YLR418C, strain cdc73, active compounds read low 1 | locus YML016C, strain PPZ1, active compounds read low 1 | locus YML032C, strain rad52, active compounds read low 1.02 | locus YML124C, strain tub3, active compounds read low 1 | locus YMR078C, strain ctf18, active compounds read low 0.997 | locus YMR223W, strain ubp8, active compounds read low 0.999 | locus YMR263W, strain SAP30, active compounds read low 0.998 | locus YMR307W, strain GAS1, active compounds read low 1 | locus YNL067W, strain RPL9B, active compounds read low 0.993 | locus YNL128W, strain TEP1, active compounds read low 1.03 | locus YNL153C, strain GIM3, active compounds read low 1.02 | locus YNL233W, strain BNI4, active compounds read low 0.982 | locus YNL250W, strain rad50, active compounds read low 1.02 | locus YNL271C, strain bni1, active compounds read low 1.03 | locus YNL298W, strain CLA4, active compounds read low 1.01 | locus YNL307C, strain MCK1, active compounds read low 1 | locus YNL322C, strain KRE1, active compounds read low 1 | locus YNR052C, strain pop2, active compounds read low 1.02 | locus YOL006C, strain TOP1, active compounds read low 0.984 | locus YOL012C, strain htz1 1.01 | locus YOL147C, strain pex11, active compounds read low 1 | locus YOR061W, strain CKA2, active compounds read low 1.01 | locus YOR069W, strain VPS5, active compounds read low 1 | locus YOR136W, strain idh2, active compounds read low 1.02 | locus YOR144C, strain elg1, active compounds read low 1.01 | locus YOR184W, strain ser1, active compounds read low 1.02 | locus YOR316C, strain cot1, active compounds read low 1.01 | locus YPL241C, strain CIN2, active compounds read low 0.993 | locus YPR119W, strain clb2, active compounds read low 1.02 | locus YPR141C, strain kar3, active compounds read low 1.01 | locus YPR163C, strain tif3, active compounds read low 1.01 | locus YPR167C, strain met16, active compounds read low 1 | strain wtn01, active compounds read low 1.02
